Results reported in PubChem BioAssay AID559 (PCMD, 2006).
Out of some 62,000 compounds screened, about 100 (0.2%) were called active. The sample as a whole holds a higher share of actives than the screen did. A number with no mark means an inactive call. Cut-off read from the data, not from the text of the source: active = inhibition above about 20%; inactive = the rest.

molecular target: DNA-directed RNA polymerase subunit beta (Escherichia coli (strain K12)) (UniProt P0A8V2); assay: bacterial RNA polymerase transcription inhibition – biochemical (AID 559);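 note: 0% = enzyme without compound and 100% = no enzyme blank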; settings: E. coli RNA polymerase, fluorescence transcription assay; stronger effect = higher value;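 tested at 10 µM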
Sequence (P0A8V2 whole entry, looked up): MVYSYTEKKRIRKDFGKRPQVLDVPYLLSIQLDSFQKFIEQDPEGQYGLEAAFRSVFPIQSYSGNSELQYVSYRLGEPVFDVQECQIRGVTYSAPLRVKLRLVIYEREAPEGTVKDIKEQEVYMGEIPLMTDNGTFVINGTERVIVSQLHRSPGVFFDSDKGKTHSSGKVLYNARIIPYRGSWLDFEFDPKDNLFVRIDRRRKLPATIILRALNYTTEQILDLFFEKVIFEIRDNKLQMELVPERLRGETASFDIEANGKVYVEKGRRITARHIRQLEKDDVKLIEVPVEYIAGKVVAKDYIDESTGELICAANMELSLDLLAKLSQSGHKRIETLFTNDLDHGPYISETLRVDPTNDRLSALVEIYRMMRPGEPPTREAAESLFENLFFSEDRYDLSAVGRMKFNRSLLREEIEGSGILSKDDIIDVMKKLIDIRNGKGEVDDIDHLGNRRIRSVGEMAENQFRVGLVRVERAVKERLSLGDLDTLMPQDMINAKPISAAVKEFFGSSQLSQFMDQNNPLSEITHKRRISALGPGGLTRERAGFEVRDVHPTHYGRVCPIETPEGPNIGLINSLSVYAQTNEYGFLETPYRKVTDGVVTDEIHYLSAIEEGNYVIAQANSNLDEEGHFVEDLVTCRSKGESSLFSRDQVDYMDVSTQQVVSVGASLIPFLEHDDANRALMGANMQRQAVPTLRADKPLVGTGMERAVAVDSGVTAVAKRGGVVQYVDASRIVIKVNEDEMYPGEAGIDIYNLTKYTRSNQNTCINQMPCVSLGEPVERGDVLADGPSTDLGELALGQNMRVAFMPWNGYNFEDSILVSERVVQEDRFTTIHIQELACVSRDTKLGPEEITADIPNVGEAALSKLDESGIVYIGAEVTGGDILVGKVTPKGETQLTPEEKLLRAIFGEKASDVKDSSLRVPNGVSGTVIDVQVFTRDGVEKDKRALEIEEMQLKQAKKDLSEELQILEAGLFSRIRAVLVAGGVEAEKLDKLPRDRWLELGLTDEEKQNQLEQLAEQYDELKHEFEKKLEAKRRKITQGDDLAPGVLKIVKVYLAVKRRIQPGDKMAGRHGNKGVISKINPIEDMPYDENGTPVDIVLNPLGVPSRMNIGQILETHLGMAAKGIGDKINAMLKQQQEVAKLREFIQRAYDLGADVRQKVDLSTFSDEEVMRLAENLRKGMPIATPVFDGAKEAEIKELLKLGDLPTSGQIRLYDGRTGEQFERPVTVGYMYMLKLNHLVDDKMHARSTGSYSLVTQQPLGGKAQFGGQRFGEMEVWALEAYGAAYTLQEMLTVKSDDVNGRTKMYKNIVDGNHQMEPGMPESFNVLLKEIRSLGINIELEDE

SMILES | inhibition
O=C1CSC(=O)N1CCOCCN1C(=O)CSC1=O | 8.19%
COc1ccc(CC(=O)c2ccc(O)cc2O)cc1OC | -2.96%
CC(C)(C)NC(=O)NC(=O)COC(=O)Cn1c(C(F)(F)F)nc2ccccc21 | -0.99%
COCCN(C(=O)CCC(=O)Nc1ccccn1)C(C(=O)NCCC(C)C)c1ccc(OC)cc1 (stereo unspecified) | 9.79%
CCOc1ccc(NS(=O)(=O)c2ccc(OCC(=O)NCCCOC)cc2)cc1 | 0.48%
Cc1ccc(C)c(NS(=O)(=O)c2cc(Br)cnc2N)c1 | -0.25%
CCC(C)(NC(=O)c1ccccn1)C(=O)NC1CCCCC1 (stereo unspecified) | 24.2% (active)
COCc1cc(C)nc(SCC(=O)Nc2cccc(C)c2)c1C#N | 10.2%
COC(=O)c1ccc(C2CC(=O)Nc3cc(OC)c(OC)cc32)cc1 (stereo unspecified) | 3.45%
CC(=O)Nc1ccc(S(=O)(=O)N2CCN(C3CCCCCCC3)CC2)cc1 | 4.11%
COCCCNC(=O)c1ccc(CNS(=O)(=O)c2ccc(NC(C)=O)cc2)cc1 | -9.1%
O=S(=O)(O)c1nc2ccccc2n1Cc1ccc(Cl)cc1Cl | 4.09%
Cn1c(=O)n(C)c(=O)n(CC(=O)N2CCCCC2)c1=O | 5.37%
O=C(Nc1ccccc1N1CCCCC1)c1ccc2nccnc2c1 | 5.19%
Cn1c(=O)[nH]c(=O)c2c1nc(N1CCN(CCO)CC1)n2CCSc1nc2ccccc2s1 | 7.67%
CC1=C(C)CC2C(=O)N(c3cccc4ccccc34)C(=O)C2C1 (stereo unspecified) | 5.39%
CCOC(=O)CC1C(=O)NCCN1C(=O)COc1ccc(Br)cc1C (stereo unspecified) | 4.26%
CCC(=O)Nc1cccc(NC(=O)CSc2nnnn2C2CCCC2)c1 | 9.82%
COC(=O)c1ccc(NC(=O)CSc2nnc(CNc3ccc(OC)cc3)n2C)cc1 | 1.56%
O=C(NCCc1ccccn1)c1ccc(COc2ccccc2)o1 | 5.1%
Cc1ccccc1-n1c(SCC(=O)NCc2cccs2)nnc1-c1ccncc1 | -3.22%

SMILES | inhibition
CC(C)OC(=O)CN1C(=O)c2ccccc2C1=O | 8.17%
Cc1ccc(C(=O)CSc2nc3ccccc3c(=O)n2N)o1 | 4.54%
COc1cc(OC)cc(-c2nc3nc(C)c(CCC(=O)NCc4ccco4)c(C)n3n2)c1 | 0.61%
O=C(CCCN1C(=O)CCC1=O)Nc1ccc(Cl)c(C(F)(F)F)c1 | -1.3%
O=C(NCc1cccs1)C1CCN(S(=O)(=O)c2ccc3c(c2)OCCO3)CC1 | 7.85%
O=C(c1cccs1)N(C(=O)c1cccs1)c1ccccn1 | 4.36%
c1ccc(-n2ncc3c(N4CCCC4)ncnc32)cc1 | 10.9%
CCOC(=O)N1CCN(C(=O)c2ccc3nc4cc(Cl)ccc4c(=O)n3c2)CC1 | -20.1%
Cc1ccc(NC(=O)NCC(c2cccnc2)N2CCOCC2)cc1 (stereo unspecified) | 6.82%
Cc1oc(-c2ccccc2F)nc1CS(=O)(=O)CC(=O)NCCCN(C)C1CCCCC1 | 4.54%
O=C(CSc1nc2[nH]ncc2c(=O)n1-c1ccccc1)N1CCCc2ccccc21 | -2.19%
CN(C)/C=C1/C(=O)Nc2ccccc21 | 12.9%
C=CCNc1nnc(SCC(=O)N2CCCCC2)c2ccccc12 | 5.18%
Cc1cc(C)nc(NC(=O)Nc2ccccc2C(F)(F)F)n1 | 3.47%
CCCOc1ccc(NC(=O)C2CCCNC2=O)cc1 (stereo unspecified) | 2.77%
CCOC(=O)C1CCCN(C(=O)c2sc3nc(C)nc(N4CCOCC4)c3c2C)C1 (stereo unspecified) | 6.92%
O=C1c2oc3ccc(Br)cc3c(=O)c2C(c2cccc(F)c2)N1CCO (stereo unspecified) | 2.5%
CC1CC(C)CN(CC(=O)Nc2ccc(S(N)(=O)=O)cc2)C1 (stereo unspecified) | 4.05%
COc1ccccc1-c1c(C)nn2c(C)c(C(C)=O)cnc12 | 1.22%
COCCOC(=O)C1=C(C)NC(=O)NC1c1ccc(Cl)cc1 (stereo unspecified) | 7.31%
CCC(C(=O)N1CCOCC1)n1c(C(=O)OC)cc2occc21 (stereo unspecified) | -1.1%

SMILES | inhibition
Cn1c2c(c(=O)n(C)c1=O)C1c3ccccc3OCC1C(C)(C)O2 (stereo unspecified) | 11.7%
Cc1csc(NC(=O)NC2(C(F)(F)F)Oc3ccccc3O2)n1 | 30.9% (active)
Cn1c(SCC(=O)Nc2cccc(O)c2)nnc1-c1ccc(S(=O)(=O)N2CCOCC2)cc1 | 0.17%
O=c1c2ccccc2oc2nc3n(c(=O)c12)CCCS3 | 4.21%
Clc1ccc(C2CC(c3cccs3)n3ncnc3N2)cc1Cl (stereo unspecified) | 3.31%
CNC(=O)C1CC(=O)N(Cc2ccc3c(c2)OCO3)C(=Nc2ccc(F)cc2)S1 (stereo unspecified) | -0.38%
Cn1cccc1C(=O)NC(=O)COC(=O)Cc1coc2ccc3ccccc3c12 | 4.62%
CCOc1ccc(CNC(=O)C2CC(=O)N(C3CCCC3)C2)cc1OC (stereo unspecified) | -2.47%
Cc1cccc(C2c3c(n(C)c(=O)n(C)c3=O)N=C3c4ccccc4C(=O)C32)c1 (stereo unspecified) | 8.94%
CCOC(=O)c1c(CN2CCOCC2)n(-c2ccccc2)c2ccc(O)cc12 | 9.89%
Cc1cc(Nc2ccc(Br)cc2F)n2ncnc2n1 | -2.75%
CC(C)N(C(=O)Cn1c(SCC(=O)N2CCN(c3ccccc3)CC2)nc2ccccc21)C(C)C | 5.85%
Cc1cc(NC(=O)CSc2nnc(-c3ccc(Cl)s3)o2)no1 | 2.94%
Cc1nn(C)c(C)c1S(=O)(=O)N1CCc2ccccc21 | 27.2% (active)
C=C(Br)CN1CCN(CC(=C)Br)CC1 | 5.48%
CCOCC(=O)Nc1cc(OC)c(Cl)cc1OC | 5.42%
COc1ccc(CN2CN(C(C)C)CSC2=S)cc1 | 0.75%
COc1ccc(OC)c(NC(=O)CC(Cc2ccccc2OC)C(=O)O)c1 (stereo unspecified) | 4.42%
Cc1c(NC(=O)Nc2ccccc2Cl)sc(=S)n1C | 4.97%
